Laboratory results from PubChem BioAssay AID463082 (The Scripps Research Institute Molecular Screening Center, 2010).
The campaign covered roughly 330,000 compounds. About 4,900 (1.5%) were called active. For the sample, actives were picked, then their nearest neighbours and some compounds at random. Values without a mark were called inactive.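 How the source made its calls: active means inhibition above the mean inhibition across the screen plus 3 SD (cut at about 25% in these data); inactive means the rest.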

These compounds were tested against Platelet-activating factor acetylhydrolase (Homo sapiens) (UniProt Q13093) (assay: pPAFAH enzyme inhibitors, primary screen, biochemical, fluorescence polarization, human (AID 463082;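 further: inhibitors block binding of the rhodamine activity-based probe so polarization drops; 0% = enzyme with DMSO and 100% = wells lacking pPAFAH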)). Settings: recombinant pPAFAH, FP-rhodamine probe fluorescence polarization; at 3.39 µM; active compounds read high.
Sequence of Platelet-activating factor acetylhydrolase (Homo sapiens) (Q13093 whole entry, looked up): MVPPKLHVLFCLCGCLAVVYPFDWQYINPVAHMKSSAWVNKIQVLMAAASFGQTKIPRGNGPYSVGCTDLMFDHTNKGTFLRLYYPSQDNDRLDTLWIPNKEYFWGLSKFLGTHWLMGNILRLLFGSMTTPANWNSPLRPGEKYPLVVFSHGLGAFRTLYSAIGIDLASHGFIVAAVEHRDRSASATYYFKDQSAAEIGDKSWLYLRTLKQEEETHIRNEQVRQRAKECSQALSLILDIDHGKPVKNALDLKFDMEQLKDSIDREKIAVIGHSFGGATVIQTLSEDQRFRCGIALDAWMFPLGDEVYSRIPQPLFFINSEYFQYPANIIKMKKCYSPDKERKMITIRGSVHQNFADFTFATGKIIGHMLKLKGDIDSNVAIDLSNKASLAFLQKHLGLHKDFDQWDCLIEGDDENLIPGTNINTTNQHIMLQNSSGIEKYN
With CCc1cccc2c(=O)c(C(=O)NCCCOC)c[nH]c12 the inhibition was 3.69%.
CCOc1ccc(NS(=O)(=O)c2ccc(C(=O)NC3CCN(Cc4ccccc4)CC3)cc2)cc1 gave an inhibition of 24.1%.
COc1ccc(Cl)cc1NC(=O)COC(=O)C(CC(C)C)N1C(=O)C2CC=CCC2C1=O (stereo not given) showed an inhibition of -2.85%.
CCC(C(=O)OCC(=O)Nc1ccc(C(=O)Nc2ccc(OC)cc2)cc1)c1ccccc1 (stereo not given) gave an inhibition of 2.28%.
Work on C[C@H](NC(=O)c1ccccc1Cl)C(=O)OCCOc1cccc(Cl)c1 yielded an inhibition of 0.09%.
O=C(O)c1ccc(N/N=C/c2ccc3ncccc3c2)cc1 was tested, and the inhibition was 4.87%.
With N#CC1=C(N)Oc2cc(O)ccc2C1C1CCCCC1 (stereo not given) the inhibition was 2.82%.
O=C(Nc1ccc(C(F)(F)F)cc1)c1cccc(-n2cnnn2)c1 showed an inhibition of -6.56%.
NS(=O)(=O)c1ccccc1NC(=O)c1c(O)c2ccccc2[nH]c1=O showed an inhibition of -4.47%.
In the case of COc1ccc(-n2cc(-c3ccccc3)c3c(=S)nc[nH]c32)cc1, the inhibition is reported as 16.5%.
With Cc1ccc(C)c(NS(=O)(=O)c2ccc(OCC(=O)NCc3cccnc3)cc2)c1 the inhibition was 26.4% (active).
Compound CC(C)N(C(=O)[C@H]1C[C@H](CC(=O)NC(C)(C)C)C(=O)N2CCc3c([nH]c4ccc(Cl)cc34)[C@]12C)C(C)C has an inhibition of 3.29%.
In the case of Cc1nn(C(C)CC(=O)O)c(C)c1C (stereo not given), the inhibition is reported as 1.08%.
For Cn1c(NC(=O)c2ccco2)c(-c2ccccc2Cl)c(=O)c2ccccc21, the inhibition was 1.1%.
For CN(C)S(=O)(=O)c1ccc(N2CCCC2)c(C(=O)NCc2ccccc2)c1, the inhibition was 27.1% (active).
For Cc1ccc(NC(=O)Cc2nc(COC(=O)C(C)NS(=O)(=O)c3ccc(C)cc3)cs2)cc1 (stereo not given), the inhibition was 32.8% (active).
For FC(F)(F)c1cccc(Cc2noc(CN3CCC(N4CCCCC4)CC3)n2)c1, the inhibition was -0.07%.
Work on O=C(COC(=O)c1ncc(Cl)c(Cl)c1Cl)NCc1ccccc1 yielded an inhibition of 14.3%.
Compound CCOC(=O)C1C(=O)OC2(CCCC2)C1C(=O)OCC (stereo not given) has an inhibition of -0.69%.
Cc1ccc2c(c1)nnc1nnc(SCC(=O)O)n12 showed an inhibition of 2.74%.
With CN(C)[C@@H]1C(=O)C(C(N)=O)=C(O)[C@@]2(O)C(=O)C3=C(O)c4c(O)ccc(Cl)c4[C@@H](O)[C@H]3C[C@@H]12 the inhibition was 49.4% (active).
With CN(C(=O)COC(=O)c1cc(-c2ccco2)nc2ccccc12)C1CCS(=O)(=O)C1 (stereo not given) the inhibition was 30.1% (active).
In the case of CN(CC(=O)Nc1ccc(OC(F)F)cc1)S(=O)(=O)/C=C/c1ccccc1, the inhibition is reported as 5.82%.
In the case of CC(C)c1ccc(NC(=S)NNc2ccc(Cl)c(C(=O)O)c2)cc1, the inhibition is reported as 38.3% (active).
CC(Oc1ccc(Br)cc1)C(=O)NCC(c1ccco1)N1CCCCC1 (stereo not given) showed an inhibition of 1.84%.
With CC/C(O)=C1\C(=O)CC(C)(C)CC1=NCCc1nc2ccccc2[nH]1 the inhibition was -2.43%.
COc1cc(/C=N/NC(=O)c2cc(C)n(-c3ccc(F)cc3)c2C)cc(OC)c1O showed an inhibition of 9.67%.
Work on CCc1ccc(CN(C)Cc2nc(Cc3ccccc3)no2)nc1 yielded an inhibition of 1.77%.
Cc1cc(NC(=O)CSc2nnc(-c3ccco3)n2N)no1 gave an inhibition of 1.38%.
CC(=O)N1CCN(C(=O)c2cc(-c3ccc(C)o3)nc3ccccc23)CC1 was tested, and the inhibition was 41% (active).
For COc1cccc(C(=O)N2CCCC(CCC(=O)NCc3ccc(F)c(F)c3)C2)c1 (stereo not given), the inhibition was 1.9%.
COc1ccc(S(=O)(=O)NCc2cccnc2)cc1NC(=O)c1ccc(C)cc1 showed an inhibition of 0.8%.
COc1cccc(CNC(=O)c2nnn(CC(=O)Nc3cc(Cl)ccc3C)c2N)c1 gave an inhibition of -8.08%.
O=C(Nc1ccccc1F)c1ccccc1-c1ccc(C(F)(F)F)cc1 gave an inhibition of 0.76%.
In the case of Cc1cc2nc3c(=O)n(Cc4ccccc4)c(=O)[nH]c3nc2cc1N, the inhibition is reported as 59.1% (active).
In the case of c1ccc(C2CCC(N3CCC(N4CCCCC4)CC3)CC2)cc1 (stereo not given), the inhibition is reported as 4.58%.
Compound O=C1CSc2ccc(C(=O)NCc3ccccn3)cc2N1 has an inhibition of 0.84%.
Work on CC(C)C(C)(C#N)NC(=O)CSc1nncn1-c1ccccc1 (stereo not given) yielded an inhibition of 3.15%.
For CCN(C(=O)c1cc([N+](=O)[O-])ccc1NCc1cccnc1)c1ccccc1, the inhibition was -0.13%.
O=C(CN1C(=O)NC2(CCCC2)C1=O)Nc1cc(C(F)(F)F)ccc1N1CCOCC1 was tested, and the inhibition was 6.53%.
Cc1ccc(NC(=O)CSc2nc(CSc3ccc(C)cc3)cc(=O)[nH]2)cc1 was tested, and the inhibition was 17.3%.
For O=C(NCCCO)/C(=C\C=C\c1ccccc1)NC(=O)c1ccccc1Cl, the inhibition was 5.51%.
In the case of C=CCNC(=O)COC(=O)c1ccccc1C(=O)N(C)C1CCCCC1, the inhibition is reported as -0.67%.
CC(=O)Nc1ccc(S(=O)(=O)Nc2cccc(NC(=O)C(C)(C)C)c2)cc1 showed an inhibition of 6.07%.
CCC(=O)Nc1nnc(S(=O)(=O)N(CC(C)C)c2ccccc2)s1 gave an inhibition of 3.99%.
CCOC(=O)c1c(-c2ccccc2)oc2cc(Br)c(O)c(C=O)c12 was tested, and the inhibition was 30.1% (active).
Work on CCOC(=O)C(C)Oc1cccc2c(=O)n(CC(=O)NCCc3ccc(OC)c(OC)c3)ccc12 (stereo not given) yielded an inhibition of 0.87%.
With O=C(Nc1ccc2c(c1)OCO2)C1CC(c2c(F)cccc2Cl)=NO1 (stereo not given) the inhibition was 1.16%.
Work on O=C(N/N=C\c1cc(Br)c(Br)o1)C1COc2ccccc2O1 (stereo not given) yielded an inhibition of -1.47%.
COc1ccc(OC)c(Nc2nc(-c3ccc(O)c(O)c3)cs2)c1 was tested, and the inhibition was 49.9% (active).
Cc1cccc(CCNS(=O)(=O)c2ccc3c(c2)NC(=O)CO3)c1 showed an inhibition of 9.07%.
In the case of O=C(NCCc1ccco1)c1nn(Cc2ccccc2)c(=O)c2ccccc12, the inhibition is reported as 1.41%.
CC(C)c1ccc(Nc2nnc(SCC(=O)c3nnc(-c4ccccc4)o3)s2)cc1 was tested, and the inhibition was 30.8% (active).
O=C(CSc1ncnc2sccc12)NC1CCS(=O)(=O)C1 (stereo not given) was tested, and the inhibition was 4.85%.
With Cc1nc2ccccc2c(=O)n1-c1ccc(F)c(NC(=O)c2cccs2)c1 the inhibition was -0.28%.
Compound CCN(CCCNC(=O)CCn1c(=O)[nH]c2ccsc2c1=O)c1ccccc1 has an inhibition of 4.5%.
With Cc1ccc(NC(=O)c2c(NC(=O)CCC(=O)O)sc3c2CCCCC3)cc1 the inhibition was 24.6% (active).
In the case of COc1ccc(C2=NN(c3nc4ccccc4s3)C(=O)C2)cc1, the inhibition is reported as 10.8%.
In the case of CCOC(=O)C(CCOc1cccc(CC)c1)C(=O)OCC, the inhibition is reported as 5.98%.
CN(CC(=O)N1CCN(c2ccccc2)CC1)S(=O)(=O)c1cccs1 gave an inhibition of -1.58%.
With Cn1c(=O)c2c(ncn2CC(=O)N/N=C/c2cn[nH]c2-c2ccc(F)cc2)n(C)c1=O the inhibition was 1.61%.
Cc1nn(C)cc1C(=O)c1ccccc1 was tested, and the inhibition was -11.2%.
Compound COc1cccc(-c2coc3cc4oc(=O)c(CC(=O)O)c(C)c4cc23)c1 has an inhibition of 2.78%.
CCOCCCNC(=O)C(=O)NCCCOCC showed an inhibition of 7.96%.
For Cc1onc(C(=O)NN)c1-c1csc(COc2ccccc2)n1, the inhibition was -3.91%.
COc1ccc(CN2C(CC(=O)Nc3cccnc3)c3ccc(C(F)(F)F)cc3S2(=O)=O)cc1 (stereo not given) gave an inhibition of 6.11%.
For Cc1cccc(C)c1Nc1nnc(SCC(=O)Nc2sccc2C#N)s1, the inhibition was 27.6% (active).
Cc1ccc(C2(C(F)(F)F)N=C3Sc4cc(C)cc(C)c4N3C(=O)N2)cc1 (stereo not given) gave an inhibition of 2.43%.
Cc1ccc(CSc2nsc(C)c2C#N)cc1 gave an inhibition of 8.61%.
Compound CSC1=NC2(C)CCCCC2C12C=CC(=O)C=C2 (stereo not given) has an inhibition of 5.48%.
In the case of Cc1ccc(C(=O)Nc2ccc3c(c2)OCO3)cc1S(=O)(=O)N1CCCCC1, the inhibition is reported as 14.5%.
For CCC(=C/c1sc2ccc3ccccc3c2[n+]1C)/C=C1\Sc2ccc3ccccc3c2N1C, the inhibition was 32.4% (active).
With COc1ccccc1N1CC(O)=C(c2nc3ccccc3s2)C1=N the inhibition was 32.9% (active).
With CCOC(=O)c1sc(NC(=O)C2CSC3(C)CCC(=O)N23)nc1C (stereo not given) the inhibition was 0.96%.
For O=C(OCCO)c1cc(Cl)c(C(=O)OCCO)cc1Cl, the inhibition was 1.07%.
COC(=O)CCCC1=CC2=CC(=O)C(C)(OC(=O)c3cccs3)C(=O)C2=CN1c1cccc(C#N)c1 (stereo not given) gave an inhibition of 7.86%.
For CCN(CC)S(=O)(=O)c1ccc(N2CCOCC2)c(NC(=O)C(C)Oc2ccc(F)cc2)c1 (stereo not given), the inhibition was 10.3%.
In the case of O=C(NN=Cc1ccc(N2CCOCC2)cc1)c1cc2ccccc2cc1O, the inhibition is reported as 23.5%.
Cc1cc(S(=O)(=O)NC2CCCCC2)ccc1OCC(=O)NCc1cccnc1 gave an inhibition of 8.28%.
CCOC(=O)c1sc(NC(=O)COc2ncnc3ccccc23)c(C(=O)OCC)c1C gave an inhibition of 0.72%.
CCN1/C(=C\c2ccc3ccccc3[n+]2CC)Sc2cc(C)ccc21 was tested, and the inhibition was 36.3% (active).
Work on O=C(CCCN1C(=O)/C(=C/c2cccs2)SC1=S)Nc1ccc(O)cc1 yielded an inhibition of 1.25%.
Work on Cc1ccc(S(=O)(=O)NC2CCCCCC2)cc1 yielded an inhibition of 9.54%.
For Cc1ccccc1OCC(=O)NNC(=O)c1cc(S(=O)(=O)N(C)C)ccc1N1CCCC1, the inhibition was -0.66%.
Compound Cn1c(CCC(=O)OCC(=O)NCc2ccccc2Cl)nc(=O)c2ccccc21 has an inhibition of 1.56%.
COc1ccc(S(=O)(=O)N(C)C[C@@H]2Oc3ccc(NC(=O)Nc4c(C)noc4C)cc3C(=O)N([C@H](C)CO)C[C@@H]2C)cc1 showed an inhibition of 1.97%.
Work on CC/C(=N\NC(=O)c1ccccc1Cl)c1ccc(Br)s1 yielded an inhibition of 2.32%.
In the case of COc1ccccc1C(=O)Nc1cccc(C(=O)N2CCOCC2)c1, the inhibition is reported as -0.6%.
In the case of Cc1cc(N2CCCC2)ccc1NC(=O)COc1ccc(Cl)cc1, the inhibition is reported as 27.4% (active).
With CC(C)C(=O)Nc1oc(-c2ccccc2)cc1C#N the inhibition was -0.35%.
